Molecular target: FAM194A
Test: pooled miR-30 sensor sort-seq; sequence = guide strand
Settings: shRNA

Sequence | sensor-assay potency score (higher = more potent)
TTAGTTTCGACTCTTCTGGATT | -1.18
TTATATCTTGCTTTATACCAGA | -0.69
TAGAATATTTGTGTTGTCCCAT | 0.0372
TTCTCTAAGAGCTCATTCCTGA | -0.231
TAGAAATCTTGTCTTGTTCTAA | 0.351
TTTAGTTTCGACTCTTCTGGAT | 0.0335

Molecular target: FAM203A
Test: as above
Settings: shRNA

Sequence | sensor-assay potency score (higher = more potent)
ATGGCTTCAACAAGCATCTTGC | -0.247
AGGTCCAAGCAACCACTCGTGA | -1.79
TGATGTCGGTGCTCGAAGCAGC | -0.572
TCTTGCGGATGTCTGCATCAGG | -1.13
TAGCCGGGCGTGCACAGCGCGC | -1.89
TGCATCAGGTTCTCGCTGCTTG | -0.383
TGCAAGTCGACAGGCAGCCGTT | -1.26
TTCAACAAGCATCTTGCGGATG | -0.806
TGGACCACGCACCTGTCGGGGT | -1.1
TCCAACTGCTCCTGCTCCCTGC | -0.834
TTGCAGTGGTTTTCTGTCCAGT | -0.715

Molecular target: FAM22D
Test: as above
Settings: shRNA

Sequence | sensor-assay potency score (higher = more potent)
TTGGTGACGAAGTCTTTCTGGG | -0.0512
TGTTCTGTCACCAGAGGTGTGC | -0.395
AAGTTAGACAGCACCAGAGGGC | -0.454
ATGAATGACGGCCTCCACCTTG | -1.02
TGAGGAAGCACGAAAGCGCTTC | -0.41
TAAGACCAAGGTCTGCGCCTGA | -0.117
TTTGAAAGTAAACAGGTTCCTG | -0.0805
TTGGTCTCTGCTCGCCGGTGGG | -1.33
TGGTCTCTGCTGGTCTCTGGGG | -1.54
TACTCCTGCACCACTTCTGGGG | -0.442
AATTCTTCCAGGAATTGGGGAT | -0.511
TTCCACAATGAGAAAAGCCAAG | -1.63
TTGAAAGTAAACAGGTTCCTGG | -0.42
TTCGGTGTCAGGACTCTGGGGA | 0.265
TTCTCATAGACACTCCTGGGGT | -0.655
TTAGACAGCACCAGAGGGCCGC | -0.28
TAAGACCCAGAGAGTGACCTGG | -0.135
TCTCATAGACACTCCTGGGGTT | 0.0703

Molecular target: FAM22F
Test: as above
Settings: shRNA

Sequence | sensor-assay potency score (higher = more potent)
TTTCTGAGCAGATGGAGACTGA | -0.731
TTGACAGGAGACTCTCCAGGGA | -0.14
TCTCTCGCTGCTTCTTGGCCAG | -0.748
AAGGACTTGAGTCCAACCTGGC | -0.389
TTCTTGGACTTGCTGGCAGGAG | -0.948

Reference: the OligoGym collection
